Structures are written as SMILES. Active and inactive are the calls of the source.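 How the source made its calls, unless noted: active means inhibition above 20% together with a positive visual image hit; inconclusive means visual image hit but inhibition not above 20%; inactive means no visual image hit.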

A short description of test [1]: inhibitors of TNFa-induced NFkB p65 translocation, primary screen, imaging, HUVEC, MLSMR starter and 10KST1 sets (AID 438).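 Further: compound added about 3h40 before a 20 min TNFalpha stimulation.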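 On inhibition: signal is the nuclear over cytoplasmic p65 intensity ratio per well.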 The following applies: HUVEC TNFa-induced p65 nuclear translocation; cell count: measured here: nuclei count (cytotoxicity indicator), at 2.08 µM; inhibition: at 2 µM, stronger effect = higher value, 0% TNFa-plus-vehicle, 100% no-TNFa wells.
A short description of test [2]: reduction of polyQ htt aggregates in cells – imaging, exon1htt(103Q)mCFP cells, high-content imaging, primary screen (AID 483;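 active means visual image review flags a hit and inhibition of aggregation exceeds 20%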;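 further: compound exposure lasted 3 days before fixation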;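 on nuclei count: percent of the per-plate median nuclei count of sample wells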). The following applies: exon1htt(103Q)mCFP cell line, aggregate imaging, at 2 µM; inhibition of aggregation: stronger effect = higher value; nuclei count: measured here: cell count, toxicity.
Test [3] is described as follows: endothelial E-selectin expression blockers – imaging, HUVEC, immunofluorescence, MLSMR starter and 10KST1 sets, primary screen (AID 487;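 active means visually confirmed hit in the image check and inhibition above 20%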;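 on inhibition: signal is fraction of cell area covered by stained E-selectin grains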;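 on nuclei count: 100% = median nuclei count of all wells on the same plate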). The following applies: HUVEC TNFalpha-induced E-selectin immunofluorescence imaging, at 2 µM; inhibition: stronger effect = higher value; nuclei count: measured here: cell number, toxicity.
Test [4] in a line: Primary imaging screen for DUSP6 inhibitors that restore phospho-Erk in transfected HeLa cells, chemical complementation (AID 609;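 active means compounds giving at least 50% inhibition in the cell-based MKP-3 phosphatase rescue imaging test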;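 on inhibition: phospho-Erk level distribution per well compared with pooled transfected vehicle control wells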). The conditions noted are these: HeLa MKP-3 transfected, phospho-Erk imaging KS statistic, at 10 µM, cells stimulated with TPA for 15 min.
In test [5] the target is Dual specificity protein phosphatase 6 (Homo sapiens) (UniProt Q16828). The description is as above. The conditions noted are these: HeLa MKP-3 transfected, phospho-Erk imaging KS statistic; at 10 µM; stronger effect = higher value; cells stimulated with TPA for 15 min.
Chain of Dual specificity protein phosphatase 6 (Homo sapiens) (Q16828 whole entry, looked up): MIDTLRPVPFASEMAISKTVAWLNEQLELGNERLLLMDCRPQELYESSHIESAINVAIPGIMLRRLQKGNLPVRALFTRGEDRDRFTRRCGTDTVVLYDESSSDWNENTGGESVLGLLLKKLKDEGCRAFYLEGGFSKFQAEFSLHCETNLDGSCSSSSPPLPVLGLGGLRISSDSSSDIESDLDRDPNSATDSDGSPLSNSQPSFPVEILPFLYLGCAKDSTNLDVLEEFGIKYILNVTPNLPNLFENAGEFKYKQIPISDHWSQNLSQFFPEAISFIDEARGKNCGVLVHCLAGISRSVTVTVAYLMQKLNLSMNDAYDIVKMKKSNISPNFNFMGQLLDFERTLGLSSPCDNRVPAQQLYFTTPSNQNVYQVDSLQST
The target of test [6] is Voltage-gated potassium channel subunit beta-2 (Rattus norvegicus) (UniProt P62483). In words: inhibitors of rat Kvbeta2 reductase activity – biochemical, NADPH fluorescence, primary screen (AID 622;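 active means fluorescence slope higher than the sample average by over 3 SD, cut at about -0.22 in these data, passing the limit was not always enough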;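 further: slope of raw intensity against log time taken from 70 to 1610 s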). The following applies: recombinant KvBeta, 4-cyanobenzaldehyde reduction, at 10 µM, stronger effect = higher value.
Chain of Voltage-gated potassium channel subunit beta-2 (Rattus norvegicus) (P62483 whole entry, looked up): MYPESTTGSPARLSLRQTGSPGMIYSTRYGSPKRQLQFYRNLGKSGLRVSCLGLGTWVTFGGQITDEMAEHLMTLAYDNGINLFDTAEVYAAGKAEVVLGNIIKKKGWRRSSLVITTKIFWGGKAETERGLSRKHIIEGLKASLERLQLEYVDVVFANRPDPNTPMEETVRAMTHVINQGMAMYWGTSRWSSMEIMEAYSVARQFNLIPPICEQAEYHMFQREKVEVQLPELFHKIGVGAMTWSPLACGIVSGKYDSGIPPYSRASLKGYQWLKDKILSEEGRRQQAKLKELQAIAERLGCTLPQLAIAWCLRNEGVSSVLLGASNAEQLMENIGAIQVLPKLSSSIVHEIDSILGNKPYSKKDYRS
Test [7] shares this target. In words: enhancers of rat Kvbeta2 NADPH turnover – biochemical, NADPH fluorescence, primary screen (AID 623;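 active means NADPH fluorescence slope more negative than the mean of all samples by about 3 SD, 99.7% confidence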;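 further: fluorescence intensity change per second fitted from 20 to 320 s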). The following applies: Recombinant KvBeta, NADPH fluorescence decrease slope, 10 min; at 10 µM; stronger effect = lower value.
Test [8] has as its target Alpha-2C adrenergic receptor (Homo sapiens) (UniProt P18825). In words: compounds altering alpha2C-coupled GIRK flux – cell-based, HEK293 alpha2C/GIRK1/2, thallium flux, primary screen (AID 624;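 active means fluorescence slope after compound addition differing from the mean of all screened samples at 99.7% confidence, in either direction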;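 further: slope of fluorescence ratio to pre-addition baseline per second over 15 to 24 s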). The conditions noted are these: thallium flux BTC fluorescence, at 10 µM, actives lie on both sides.
The target in test [9] is Muscarinic acetylcholine receptor M4 (Homo sapiens) (UniProt P08173). In words: M4-linked GIRK flux change, two-sided – cell-based, HEK293 M4/GIRK, thallium flux, BTC-AM, M4 allosteric agonist project, primary screen (AID 625;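 active means fluorescence slope after compound addition differing from the mean of all tested samples at 99.7% confidence, mostly higher but some lower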;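 further: thallium influx through GIRK channels coupled to M4 in HEK293 cells with BTC-AM dye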). The following applies: at 10 µM, actives lie on both sides.
Chain of Muscarinic acetylcholine receptor M4 (Homo sapiens) (P08173 whole entry, looked up): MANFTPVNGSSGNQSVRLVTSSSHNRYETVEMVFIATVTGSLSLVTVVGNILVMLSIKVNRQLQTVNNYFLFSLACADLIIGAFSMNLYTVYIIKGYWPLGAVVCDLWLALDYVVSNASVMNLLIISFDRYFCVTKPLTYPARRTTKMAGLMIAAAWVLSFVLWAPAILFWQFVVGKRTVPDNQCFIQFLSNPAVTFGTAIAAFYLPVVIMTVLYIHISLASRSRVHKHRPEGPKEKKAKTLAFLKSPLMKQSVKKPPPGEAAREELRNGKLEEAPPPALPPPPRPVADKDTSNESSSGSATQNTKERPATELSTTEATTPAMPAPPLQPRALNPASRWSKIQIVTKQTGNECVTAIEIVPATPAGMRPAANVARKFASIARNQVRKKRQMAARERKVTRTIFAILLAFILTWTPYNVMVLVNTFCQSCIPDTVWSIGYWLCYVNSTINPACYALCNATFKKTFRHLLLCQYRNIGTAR
Test [10] can be described thus: inhibitors of larval lipid processing in zebrafish, primary screen, whole organism, PED6 fluorescence, gall bladder and intestine (AID 686;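 active means a full or partial loss of lipid-probe fluorescence in the fish gall bladder, intestine or both, judged by eye; inactive means no fluorescence loss, or compound toxic to the fish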;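 further: larvae 5 to 7 days old with five fish per well; signal comes from phospholipase A2 cleavage of quenched PED6 carried via bile; overnight exposure to compound and PED6 before scoring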). The conditions noted are these: Zebrafish larvae PED6 lipid processing, fluorescence scoring; screened at 20 µM (by protocol).
Test [11] in a line: loss of swimming-algae plug formation – whole organism, Chlamydomonas reinhardtii, WT vs cilia-less mutant, absorbance, 96-well, primary screen (AID 463189;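 active means inhibition at or above 50% relative to wild type and mutant plate controls; inactive means inhibition below 50%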;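 further: 0% = wild type cc124 cells in DMSO and 100% = ciliumless bld1 mutant cells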). The conditions noted are these: Chlamydomonas reinhardtii gravitaxis, OD600 absorbance, 2 days; at 10 µM; stronger effect = higher value.
Test [12] is described as follows: blockers of RIG-like receptor reporter activation – cell-based, Sendai virus stimulus, luciferase, 10K MLSCN set, TLR/RLR signaling modifier project, primary screen (AID 602276;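 active means inhibition at or above 50% at 10 µM; inactive means inhibition below 50%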;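 further: firefly luciferase from ISG56 promoter only with Renilla not read in this screen; 0% = Sendai virus plus DMSO and 100% = medium plus DMSO without virus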). The conditions noted are these: HEK293 RL24 IRF3 luciferase reporter, at 10 µM, stronger effect = higher value.
Test [13] in a line: TLR3 IRF3 reporter activation blockers – cell-based, poly I:C stimulus, luciferase, 10K MLSCN set, primary screen (AID 602277;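 active means inhibition of the reporter signal at or above 50%; inactive means inhibition below 50%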). The conditions noted are these: HEK293-TLR3 RL24 IRF3 luciferase reporter, at 10 µM, stronger effect = higher value.
[14] abbreviates: measured here: cell density z-score.
Where [15] appears, read: measured here: nuclear c-Myc green intensity z-score.
The mark [16] stands for this setting: measured here: nuclear pErk red intensity z-score, stronger effect = higher value.

Chain of Alpha-2C adrenergic receptor (Homo sapiens) (P18825 whole entry, looked up): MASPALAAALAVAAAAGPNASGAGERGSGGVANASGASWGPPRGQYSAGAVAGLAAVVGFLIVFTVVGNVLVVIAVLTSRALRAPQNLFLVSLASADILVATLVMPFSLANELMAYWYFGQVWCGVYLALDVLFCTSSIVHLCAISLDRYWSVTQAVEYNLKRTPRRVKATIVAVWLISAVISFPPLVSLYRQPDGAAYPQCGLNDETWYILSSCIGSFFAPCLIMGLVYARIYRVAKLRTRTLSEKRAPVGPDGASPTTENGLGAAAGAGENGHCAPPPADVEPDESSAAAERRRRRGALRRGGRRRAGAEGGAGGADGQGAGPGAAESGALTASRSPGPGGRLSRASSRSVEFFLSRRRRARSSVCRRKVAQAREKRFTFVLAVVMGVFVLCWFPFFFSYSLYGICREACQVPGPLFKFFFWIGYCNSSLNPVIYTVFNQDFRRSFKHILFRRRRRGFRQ

Consider `N#Cc1c(N2CCOCC2)nc(N2CCCCC2)c2c1CCN(C1CCCCC1)C2`, for which, in test [1], the cell count was determined as 486. The inhibition (in general, the drop in the measured response relative to a control, in per cent) in test [1] was -5.3% (inactive); in [3], -130% (inactive); in test [5] it was -13.3% (inactive); in test [11] it was 2.06% (inactive); in test [12], -1.64% (inactive); in test [13], 99% (active). For the same compound, the inhibition of aggregation in test [2] is 6.4% (inactive). Moreover, the nuclei count came out at 102% in test [2] and 119% in [3]. In addition, the z-score is -0.146 in test [4] (setting [14]), 1.29 in test [4] (setting [15]) and 0.496 in [4] (setting [16]). Moreover, the fluorescence slope is -0.442 (inactive) in test [6] and 0.00444 (inactive) in test [9]. Also, the NADPH fluorescence slope in test [7] is -0.000108 (inactive). Further, in test [8], the slope was 0.00466 (inactive). For the same compound, the compound was classed as inactive in test [10].
For `CCN(CC)C(=O)c1sc2nc(-c3cccs3)cc(-c3cccs3)c2c1N`, the cell count in [1] came out at 443. Further, the inhibition in test [1] was -1.7% (inactive); in test [3], -166% (inactive); in test [5] it was 9.61% (inactive); in test [11] it was 15.5% (inactive); in [12] it was 20.8% (inactive); in [13] it was 23.7% (inactive). Further, the inhibition of aggregation in [2] was 0.6% (inactive). Moreover, the nuclei count in test [2] was 90%; in test [3] it was 121%. The z-score in test [4] (setting [14]) was 1.5; in [4] (setting [15]) it was -1.58; in test [4] (setting [16]), -0.775. Besides, the fluorescence slope in [6] is 1.5e-14 (active); in test [9] it was -0.00241 (active). Moreover, the NADPH fluorescence slope in test [7] is 0 (inactive). The slope in [8] was 0.00378 (inactive). For the same compound, the outcome in test [10] is “active; no signal in gallbladder and intestine”.
Turning to `CCCCCC1CC(CC#CCN2CCOCC2)C(=O)O1` (stereo not given), the cell count in [1] was 620. Further, the inhibition in [1] was -2.8% (inactive); in test [3] it was -6.1% (inactive); in test [5], 3.49% (inactive); in test [11], -4.86% (inactive); in [12], -1.94% (inactive); in test [13] it was 10.9% (inactive). Moreover, the inhibition of aggregation in test [2] was 10.5% (inactive). Moreover, the values for the nuclei count in [2] and in test [3] were 90.2% and 128%, respectively. Moreover, the z-score in test [4] (setting [14]) is 0.645; in test [4] (setting [15]), -0.292; in [4] (setting [16]), 0.592. Further, the fluorescence slope is -0.452 (inactive) in [6] and 0.00481 (inactive) in [9]. Moreover, the NADPH fluorescence slope in [7] is -4.2e-05 (inactive). Moreover, the slope in [8] is 0.00528 (inactive). For the same compound, the result in [10] was inactive.
As to `N#CCc1nc2c3c4c(sc3ncn2n1)CCCC4`, the cell count in [1] was 436. The inhibition was -7.3% (inactive) in [1]; -12.1% (inactive) in [3]; 5.95% (inactive) in test [5]; 0.738% (inactive) in test [11]; 5.18% (inactive) in test [12]; -26.2% (inactive) in [13]. In [2], the inhibition of aggregation was -155% (inactive). The values for the nuclei count in test [2] and in test [3] were 1.9% and 130%, respectively. Besides, the z-score in test [4] (setting [14]) worked out at 0.106; in test [4] (setting [15]) it was 1.08; in test [4] (setting [16]), 0.152. Moreover, the figures for the fluorescence slope in test [6] and in test [9] were -0.413 (inactive) and 0.00496 (inactive), respectively. Further, in test [7], the NADPH fluorescence slope was -4.9e-05 (inactive). In addition, the slope in test [8] is 0.00471 (inactive). In addition, the compound was called inactive in test [10].
On to `COc1ccc(Cn2c(N)c(C#N)c3nc4ccccc4nc32)cc1OC`, for which the cell count in test [1] stood at 497. Also, the inhibition was 2.3% (inactive) in test [1]; -66.5% (inactive) in test [3]; 27.8% (inactive) in test [5]; 2.2% (inactive) in [11]; 15.4% (inactive) in test [12]; 14.9% (inactive) in test [13]. Also, in test [2], the inhibition of aggregation is 12.4% (inactive). Also, the nuclei count in [2] turned out to be 100%; in [3], 123%. Moreover, the z-score in test [4] (setting [14]) is 0.51; in test [4] (setting [15]), -0.363; in test [4] (setting [16]), -0.944. Further, the fluorescence slope in [6] is -0.285 (inactive); in test [9] it was 0.00496 (inactive). Further, in test [7], the NADPH fluorescence slope is -1.3e-05 (inactive). Also, the slope in test [8] was 0.00453 (inactive). Also, the result in test [10] was inactive.
`COc1ccccc1C1(CC(=O)N2CCOCC2)CCOC(C(C)C)C1` (stereo not given): in test [1], the cell count was 506. For the same compound, the inhibition in test [1] was -6.5% (inactive); in [3], 3.2% (inactive); in [5], 5.95% (inactive); in test [11], 12.8% (inactive); in [12], -1.02% (inactive); in test [13], -0.559% (inactive). For the same compound, in [2], the inhibition of aggregation is -10.9% (inactive). Further, the nuclei count came to 102% in [2] and 131% in test [3]. Also, the z-score came to 0.755 in [4] (setting [14]), 0.316 in [4] (setting [15]) and 1.01 in [4] (setting [16]). In addition, the fluorescence slope is -0.414 (inactive) in [6] and 0.00519 (inactive) in [9]. Also, the NADPH fluorescence slope in [7] is -4.7e-05 (inactive). Also, in [8], the slope is 0.00593 (inactive). In [10], the compound was classed as inactive.
For `COc1c2occc2c(OC)c2c(=O)cc(C)oc12`, the cell count in test [1] is 555. Further, the inhibition in [1] is -5.1% (inactive); in test [3], -78.7% (inactive); in [5], 21.2% (inactive); in test [11] it was -3.66% (inactive); in test [12] it was 14.8% (inactive); in test [13] it was 36% (inactive). Also, the inhibition of aggregation in test [2] is 13.1% (inactive). Further, the nuclei count is 103% in test [2] and 136% in test [3]. Further, the z-score is -0.618 in [4] (setting [14]), 0.0772 in [4] (setting [15]) and -0.0412 in test [4] (setting [16]). Moreover, in [6], the fluorescence slope is -0.445 (inactive). Also, the NADPH fluorescence slope in test [7] was -4.4e-05 (inactive). Also, the slope in test [8] was 0.00425 (inactive).
As for `Cc1c(C2Nc3ccccc3NC3=C2C(=O)CC(C)(C)C3)cnn1C` (stereo not given), the cell count in test [1] amounted to 678. The inhibition in [1] was 34.8% (active); in test [3] it was -16.2% (inactive); in test [5], 14.7% (inactive); in test [11], 14.4% (inactive); in [12], 35.1% (inactive); in [13], 99.4% (active). Besides, the inhibition of aggregation in test [2] is -2% (inactive). Also, the nuclei count in [2] was 115%; in test [3], 101%. Moreover, the z-score is 0.508 in test [4] (setting [14]), -0.847 in test [4] (setting [15]) and -0.607 in test [4] (setting [16]). The fluorescence slope in [6] was -0.548 (inactive); in test [9], 0.00628 (inactive). For the same compound, the NADPH fluorescence slope in test [7] was -2.1e-05 (inactive). In addition, the slope in test [8] was 0.00605 (inactive). Moreover, in [10], the outcome was inactive.
With `CCCCOc1ccc(C(=O)Nc2ccc(N3CCN(C(C)=O)CC3)cc2)cc1`, in test [1], the cell count was determined as 490. In addition, the inhibition in test [1] was -7.3% (inactive); in test [3], -28.4% (inactive); in test [5] it was 5.95% (inactive); in test [11], 3.64% (inactive); in test [12], 6.98% (inactive); in [13], 2.99% (inactive). Further, the inhibition of aggregation in [2] was 0.5% (inactive). Besides, the figures for the nuclei count in test [2] and in test [3] were 104% and 141%, respectively. For the same compound, the figures for the z-score in test [4] (setting [14]), in [4] (setting [15]) and in test [4] (setting [16]) were 1.4, -2.16 and 0.274, respectively. In addition, the fluorescence slope in test [6] is -0.265 (inactive); in test [9] it was 0.00551 (inactive). In addition, the NADPH fluorescence slope in [7] is 1.1e-05 (inactive). For the same compound, the slope in test [8] is 0.00636 (inactive). Also, the call in [10] was inactive.
